Test system: RIVA
Assay: growth inhibition by drug alone (1 - RLU/untreated control) (fraction); higher = stronger inhibition
Conditions: 177Lu-lilotomab satetraxetan 0 ug/ml
Description: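 RIVA (RI-1) ABC-DLBCL cells were pretreated or not for 18 h with 0.5 ug/ml 177Lu-lilotomab satetraxetan (600 MBq/mg), washed and seeded (3000 cells/well) on 384-well plates pre-printed with the Selleck Cambridge Cancer Compound library. Viability was read by RealTime-Glo luminescence on days 3-6 after seeding. Effect = 1 - RLU/mean RLU of the 48 untreated no-drug control wells per plate; Bliss score = (M-E)/(1-Fa).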

SMILES	growth inhibition by drug alone (10 nM, time (day): 3)	growth inhibition by drug alone (10 nM, time (day): 4)	growth inhibition by drug alone (10 nM, time (day): 5)	growth inhibition by drug alone (10 nM, time (day): 6)	growth inhibition by drug alone (100 nM, time (day): 3)	growth inhibition by drug alone (100 nM, time (day): 4)	growth inhibition by drug alone (100 nM, time (day): 5)	growth inhibition by drug alone (100 nM, time (day): 6)
CC[C@@H](C(=O)[C@@H](C)[C@@H](O)[C@H](C)[C@@H]1O[C@@H]([C@@H](CC)C(=O)O)CC[C@@H]1C)[C@H]1O[C@]2(C=C[C@@H](O)[C@]3(CC[C@@](C)([C@H]4CC[C@](O)(CC)[C@H](C)O4)O3)O2)[C@H](C)C[C@@H]1C [Salinomycin (Procoxacin)]	0.136	0.0825	-0.0184	-0.226	0.144	0.126	0.0706	-0.0392
Cc1ccccc1-n1c(Cn2cnc3c(N)ncnc32)nc2cccc(C)c2c1=O	-0.0276	-0.0854	-0.0849	-0.118	0.0893	-0.00364	-0.0617	-0.104
N.N.[Cl][Pt][Cl] [Cisplatin]	-0.00407	-0.0943	-0.0938	-0.114	0.0654	-0.0804	-0.0914	-0.104
C=C1C[C@@H]2[C@H](CC[C@]3(C)C(=O)CC[C@@H]23)[C@@]2(C)C=CC(=O)C=C12 [Exemestane]	0.0187	0.00346	-0.0171	-0.272	-0.247	-0.223	-0.21	-0.228
O=C(O)c1nn(Cc2ccc(Cl)cc2Cl)c2ccccc12 [Lonidamine]	0.0283	0.0585	0.0114	-0.393	-0.419	-0.301	-0.332	-0.381

From the supplement of paper PMC6897291
